# Reference: ChEMBL document CHEMBL1961873, “Compounds: GSK PKIS; Assays: Nanosyn kinase panel” (2012)
# Assays:
# [1] = target: Serine/threonine-protein kinase MARK2 (Homo sapiens) (UniProt Q7KZI7); conditions: at 1 µM
# [2] = target: PAS domain-containing serine/threonine-protein kinase (Homo sapiens) (UniProt Q96RG2); conditions: at 0.1 µM
# [3] = target: PAS domain-containing serine/threonine-protein kinase (Homo sapiens) (UniProt Q96RG2); conditions: at 1 µM
# [4] = target: Phosphorylase b kinase gamma catalytic chain, skeletal muscle/heart isoform (Homo sapiens) (UniProt Q16816); conditions: at 0.1 µM
# Sequence of Phosphorylase b kinase gamma catalytic chain, skeletal muscle/heart isoform (Homo sapiens) (Q16816 whole entry, looked up, canonical isoform): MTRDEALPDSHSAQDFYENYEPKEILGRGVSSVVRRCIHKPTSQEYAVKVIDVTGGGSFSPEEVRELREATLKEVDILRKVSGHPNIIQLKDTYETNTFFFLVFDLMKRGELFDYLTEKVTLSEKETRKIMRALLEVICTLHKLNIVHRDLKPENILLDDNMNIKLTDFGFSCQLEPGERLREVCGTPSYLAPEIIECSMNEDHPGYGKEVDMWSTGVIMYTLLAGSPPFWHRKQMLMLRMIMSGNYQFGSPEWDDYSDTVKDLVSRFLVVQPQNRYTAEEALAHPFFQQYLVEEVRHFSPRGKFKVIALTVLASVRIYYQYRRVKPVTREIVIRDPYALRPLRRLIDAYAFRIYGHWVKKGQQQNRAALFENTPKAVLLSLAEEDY
# [5] = target: Phosphorylase b kinase gamma catalytic chain, skeletal muscle/heart isoform (Homo sapiens) (UniProt Q16816); conditions: at 1 µM
# [6] = target: T1, Phosphorylase b kinase gamma catalytic chain, liver/testis isoform (Homo sapiens) (UniProt P15735); conditions: at 0.1 µM
# T1 sequence (whole entry): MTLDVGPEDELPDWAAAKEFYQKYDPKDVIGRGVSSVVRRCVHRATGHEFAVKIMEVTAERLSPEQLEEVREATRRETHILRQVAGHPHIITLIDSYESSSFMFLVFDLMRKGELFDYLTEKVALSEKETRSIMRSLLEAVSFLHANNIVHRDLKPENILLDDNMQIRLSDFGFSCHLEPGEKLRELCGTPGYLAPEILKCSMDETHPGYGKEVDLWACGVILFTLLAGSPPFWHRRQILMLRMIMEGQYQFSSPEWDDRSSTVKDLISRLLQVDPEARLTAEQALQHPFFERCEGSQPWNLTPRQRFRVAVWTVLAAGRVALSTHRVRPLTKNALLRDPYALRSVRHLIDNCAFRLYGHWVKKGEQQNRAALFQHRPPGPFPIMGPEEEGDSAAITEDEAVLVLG
# [7] = target: T1, Phosphorylase b kinase gamma catalytic chain, liver/testis isoform (Homo sapiens); conditions: at 1 µM
# [8] = target: Serine/threonine-protein kinase pim-1 (Homo sapiens) (UniProt P11309); conditions: at 0.1 µM
# Sequence of Serine/threonine-protein kinase pim-1 (Homo sapiens) (P11309 whole entry, looked up): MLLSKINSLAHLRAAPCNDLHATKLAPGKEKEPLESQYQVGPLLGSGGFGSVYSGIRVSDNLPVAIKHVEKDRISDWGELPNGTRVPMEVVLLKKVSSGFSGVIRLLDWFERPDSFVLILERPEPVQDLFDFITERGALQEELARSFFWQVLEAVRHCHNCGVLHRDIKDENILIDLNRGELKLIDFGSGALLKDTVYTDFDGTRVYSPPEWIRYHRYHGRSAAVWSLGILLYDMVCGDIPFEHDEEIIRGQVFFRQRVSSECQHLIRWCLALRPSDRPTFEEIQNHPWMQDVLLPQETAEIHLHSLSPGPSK
# [9] = target: Serine/threonine-protein kinase pim-1 (Homo sapiens) (UniProt P11309); conditions: at 1 µM
# [10] = target: Serine/threonine-protein kinase pim-2 (Homo sapiens) (UniProt Q9P1W9); conditions: at 0.1 µM;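 further: reported value is the mean percent inhibition of PIM2, measured in the GSK PKIS kinase inhibitor set screen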
# Sequence of Serine/threonine-protein kinase pim-2 (Homo sapiens) (Q9P1W9 whole entry, looked up): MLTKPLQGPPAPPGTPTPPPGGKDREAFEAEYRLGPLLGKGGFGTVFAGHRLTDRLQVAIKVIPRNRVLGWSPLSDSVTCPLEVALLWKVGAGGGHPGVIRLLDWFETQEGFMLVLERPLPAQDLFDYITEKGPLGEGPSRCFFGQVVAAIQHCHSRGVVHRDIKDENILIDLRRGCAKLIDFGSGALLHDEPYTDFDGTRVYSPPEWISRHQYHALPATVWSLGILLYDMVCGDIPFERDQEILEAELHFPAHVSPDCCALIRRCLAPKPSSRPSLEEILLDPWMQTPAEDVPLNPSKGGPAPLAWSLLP
# Sequence of PAS domain-containing serine/threonine-protein kinase (Homo sapiens) (Q96RG2 whole entry, the tested form may be a part, canonical isoform): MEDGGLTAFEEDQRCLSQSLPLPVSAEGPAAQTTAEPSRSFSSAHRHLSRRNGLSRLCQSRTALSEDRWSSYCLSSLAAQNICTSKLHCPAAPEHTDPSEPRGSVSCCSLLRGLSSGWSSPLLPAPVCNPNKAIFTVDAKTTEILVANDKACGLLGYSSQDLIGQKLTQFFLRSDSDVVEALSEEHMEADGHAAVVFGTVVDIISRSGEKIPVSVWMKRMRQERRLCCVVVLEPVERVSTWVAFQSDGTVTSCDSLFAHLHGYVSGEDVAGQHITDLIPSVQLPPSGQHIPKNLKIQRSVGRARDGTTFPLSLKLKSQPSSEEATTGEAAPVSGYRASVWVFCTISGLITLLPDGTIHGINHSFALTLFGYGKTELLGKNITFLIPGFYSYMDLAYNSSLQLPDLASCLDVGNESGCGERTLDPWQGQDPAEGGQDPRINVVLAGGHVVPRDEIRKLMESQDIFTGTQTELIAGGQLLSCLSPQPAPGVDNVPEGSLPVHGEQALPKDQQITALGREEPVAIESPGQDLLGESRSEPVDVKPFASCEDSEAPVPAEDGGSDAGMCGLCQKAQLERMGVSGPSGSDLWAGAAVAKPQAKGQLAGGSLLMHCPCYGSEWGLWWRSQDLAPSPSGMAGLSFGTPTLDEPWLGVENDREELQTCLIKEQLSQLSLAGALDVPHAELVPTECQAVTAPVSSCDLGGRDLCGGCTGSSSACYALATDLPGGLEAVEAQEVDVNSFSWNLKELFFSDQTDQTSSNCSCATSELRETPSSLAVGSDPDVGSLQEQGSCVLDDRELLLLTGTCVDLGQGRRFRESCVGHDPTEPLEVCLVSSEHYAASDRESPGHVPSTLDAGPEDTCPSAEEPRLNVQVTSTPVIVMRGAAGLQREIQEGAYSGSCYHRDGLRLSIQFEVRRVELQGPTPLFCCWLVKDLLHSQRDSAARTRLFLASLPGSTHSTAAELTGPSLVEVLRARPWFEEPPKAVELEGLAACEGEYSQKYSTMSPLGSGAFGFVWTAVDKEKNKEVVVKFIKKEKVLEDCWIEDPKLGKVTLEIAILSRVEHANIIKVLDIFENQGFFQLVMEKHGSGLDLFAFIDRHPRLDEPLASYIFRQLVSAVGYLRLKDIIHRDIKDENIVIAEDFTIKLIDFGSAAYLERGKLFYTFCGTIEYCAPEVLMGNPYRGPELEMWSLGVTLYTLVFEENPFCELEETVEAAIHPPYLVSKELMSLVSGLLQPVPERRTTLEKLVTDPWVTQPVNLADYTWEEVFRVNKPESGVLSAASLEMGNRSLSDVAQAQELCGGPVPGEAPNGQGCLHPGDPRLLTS
# Sequence of Serine/threonine-protein kinase MARK2 (Homo sapiens) (Q7KZI7 whole entry, the tested form may be a part): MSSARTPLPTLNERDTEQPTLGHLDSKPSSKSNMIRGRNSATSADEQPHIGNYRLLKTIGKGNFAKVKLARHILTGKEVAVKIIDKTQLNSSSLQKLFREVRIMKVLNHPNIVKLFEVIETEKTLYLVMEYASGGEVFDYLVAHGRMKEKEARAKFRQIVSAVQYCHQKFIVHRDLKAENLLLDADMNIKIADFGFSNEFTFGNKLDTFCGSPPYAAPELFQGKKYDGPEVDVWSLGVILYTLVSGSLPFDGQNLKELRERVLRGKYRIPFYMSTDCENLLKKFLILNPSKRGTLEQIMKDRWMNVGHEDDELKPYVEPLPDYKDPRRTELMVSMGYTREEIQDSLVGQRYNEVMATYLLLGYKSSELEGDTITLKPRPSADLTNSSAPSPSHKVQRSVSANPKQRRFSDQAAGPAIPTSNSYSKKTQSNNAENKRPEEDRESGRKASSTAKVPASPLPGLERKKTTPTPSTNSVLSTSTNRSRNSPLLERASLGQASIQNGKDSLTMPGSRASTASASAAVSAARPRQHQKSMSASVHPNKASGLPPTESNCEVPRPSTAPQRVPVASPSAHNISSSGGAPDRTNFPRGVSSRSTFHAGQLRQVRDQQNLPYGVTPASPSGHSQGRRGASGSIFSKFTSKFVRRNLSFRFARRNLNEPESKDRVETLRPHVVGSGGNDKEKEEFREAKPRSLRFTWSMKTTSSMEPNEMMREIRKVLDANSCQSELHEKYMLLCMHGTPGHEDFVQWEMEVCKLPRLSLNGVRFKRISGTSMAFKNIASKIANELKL
SMILES,inhibition [1] [%],inhibition [2] [%],inhibition [3] [%],inhibition [4] [%],inhibition [5] [%],inhibition [6] [%],inhibition [7] [%],inhibition [8] [%],inhibition [9] [%],inhibition [10] [%]
c1ccc(-c2nc3n(c2-c2ccc4c(c2)OCO4)CCC3)nc1,1.22,-5.85,-0.24,3.66,2.79,1.19,0.01,0.37,0.72,-0.34
CCn1c(-c2nonc2N)nc2ccccc21,2.79,1.01,0.51,2.03,2.71,3.71,0.96,0.21,4.54,-0.12
CS(=O)(=O)CCNCc1coc(-c2ccc3ncnc(Nc4ccc(OCc5ccccc5)cc4)c3c2)c1,2.39,0.45,0.89,2.33,6.25,3.94,3.59,1.45,1.25,-0.56
Cc1cccc2c1NC(=O)/C2=N\Nc1ccc(S(N)(=O)=O)cc1,1.34,0.5,-1.79,-1.4,2.98,3.6,2.88,1.4,-0.19,0.28
COc1ccc(-c2nn3ncccc3c2-c2ccnc(Nc3ccc4c(c3)OCCO4)n2)cc1,-0.07,1.07,0.37,2.6,6.21,0.91,0.83,0.46,-0.36,0.54
Nc1ncc(-c2cccc(S(N)(=O)=O)c2)c2scc(-c3ccc(F)c(Cl)c3)c12,2.5,0.62,1.05,4.52,5.24,6.23,6.66,0.81,0.67,0.52
O=S(=O)(CCNCc1ccc(-c2ccc3ncnc(Nc4ccc(OCc5cccc(F)c5)c(Cl)c4)c3c2)o1)c1ccccc1,-0.14,-0.06,0.32,5.41,9.29,7.91,7.71,-0.13,1.9,0.44
c1cc(-c2cnn3nc(N4CCOCC4)ccc23)nc(NC2CC2)n1,7.93,0.49,-0.94,3.94,29.5,6.12,12.2,0.22,3.37,-0.29
Fc1ccc(-c2nn3ncccc3c2-c2ccnc(Nc3ccc4c(c3)OCCO4)n2)cc1,-1.26,-0.29,-3.15,4.49,6.66,4.66,0.54,0.37,1.21,0.26
Cc1cccc(Nc2ncc(-c3ccccc3)o2)c1,6.99,-0.74,1.15,2.49,0.97,2.92,3.71,1.11,0.94,0.15
CCCN1CCC(c2ccc(Nc3nc(Nc4cc(F)ccc4C(N)=O)c4cc[nH]c4n3)c(OC)c2)CC1,41,0.01,20.7,51.3,80.7,25.7,71.7,7.64,45.3,1.98
CC(=O)Nc1cccc(C#Cc2cncnc2Nc2ccc(OCc3cccc(F)c3)c(Cl)c2)c1,0.33,1.37,-0.46,0.65,1.71,3.82,1.55,1.32,0.75,0.84
CS(=O)(=O)CCNCc1ccc(-c2ccc3ncnc(Nc4ccc(OCc5ccccc5)c(C(F)(F)F)c4)c3c2)o1,1.46,0,0.88,7.15,6.03,5.4,5.06,-0.57,1.31,0.54
COc1ccc(-c2cc(-c3c[nH]nc3-c3ccccn3)ccn2)cc1,1.63,1.23,0.75,2.63,6.04,6.55,8.39,-0.05,0.03,0.36
Nc1nc(-c2cccc(Cl)c2)c(-c2ccc3ncccc3n2)s1,-0.63,0.04,1.47,6.45,11.3,5.42,10.1,1.14,3.59,-0.44
[O-][S+]1CCN(Cc2ccc(-c3ccc4ncnc(Nc5ccc(OCc6cccc(F)c6)c(Cl)c5)c4c3)o2)CC1,2.61,0.34,0.46,5.93,8.77,7.01,6.77,0.76,2.24,0.73
COc1cccc(-c2c[nH]c3c(N/N=C/c4ccncc4)ncnc23)c1,5.48,0.94,-0.58,3.01,12.1,3.45,1.52,1.65,5.38,-0.12
CN(C)CCOc1ccc(-c2nc(-c3ccncc3)c(-c3ccc4c(c3)CC/C4=N\O)[nH]2)cc1,0.92,-0.26,0.36,1.18,7.7,3.65,5.28,1.13,1.48,-0.23
Fc1cccc(COc2ccc(Nc3ncnc4sc(-c5ccco5)cc34)cc2Cl)c1,2.25,-0.19,0.63,5.6,5.83,4.96,5.36,-0.57,0.55,0.56
CN1CCC(n2cnc(-c3ccc(F)cc3)c2-c2ccnc(Nc3ccccc3)n2)CC1,-0.33,-0.38,2.19,3.44,4.79,3.49,2.68,0.38,2.62,-0.56
